Laboratory results taken from PubChem BioAssay (NCATS).
Results filed as inconclusive are left out. A number with no mark means an inactive call. The source made the active and inactive calls. The call rests on the fitted dose curve; in most records, active means well fitted curve in the direction sought with a large enough effect; inconclusive means small, poorly fitted or top-dose-only effect, or another doubt; inactive means no such curve, though single readings can be large; an effect the other way counts as inactive or inconclusive.

Key:
[1] = Quantitative High-Throughput drug screen in 47 multiple myeloma cell lines against the NCATS MIPE library collection: MMM1_PLB cell viability assay (AID 1918976); further: nearly all actives have a fitted effect of over 35% in size
Method in brief: (§1)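 Inhibition of viability over 48 h was scored by ATP content (CellTiter-Glo) in 500-cell wells. Zero and full viability were defined by media-only and DMSO-only wells.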

[2] = Quantitative High-Throughput drug screen in 47 multiple myeloma cell lines against the NCATS MIPE library collection: NCIH929_DSMZ cell viability assay (AID 1918978); further: nearly all actives have a fitted effect of over 35% in size
Method in brief: as §1

[3] = Quantitative High-Throughput drug screen in 47 multiple myeloma cell lines against the NCATS MIPE library collection: OCIMY1_PLB cell viability assay (AID 1918979); further: nearly all actives have a fitted effect of over 35% in size;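 on viability: 100% = DMSO-only wells and 0% = cell-free media-only wells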
Method in brief: as §1

[4] = Quantitative High-Throughput drug screen in 47 multiple myeloma cell lines against the NCATS MIPE library collection: MM1S_ATCC cell viability assay (AID 1918980); further: nearly all actives have a fitted effect of over 45% in size
Method in brief: as §1

[5] = Quantitative High-Throughput drug screen in 47 multiple myeloma cell lines against the NCATS MIPE library collection: MM1R_ATCC cell viability assay (AID 1918981); further: nearly all actives have a fitted effect of over 35% in size
Method in brief: as §1

[6] = Quantitative High-Throughput drug screen in 47 multiple myeloma cell lines against the NCATS MIPE library collection: LP1_DSMZ cell viability assay (AID 1918982); further: nearly all actives have a fitted effect of over 35% in size
Method in brief: as §1

[7] = Quantitative High-Throughput drug screen in 47 multiple myeloma cell lines against the NCATS MIPE library collection: L363_DSMZ cell viability assay (AID 1918984); further: nearly all actives have a fitted effect of over 40% in size
Method in brief: as §1

[8] = Quantitative High-Throughput drug screen in 47 multiple myeloma cell lines against the NCATS MIPE library collection: KMS34_JCRB cell viability assay (AID 1918985); further: nearly all actives have a fitted effect of over 40% in size
Method in brief: as §1

[9] = Quantitative High-Throughput drug screen in 47 multiple myeloma cell lines against the NCATS MIPE library collection: OCIMY7_PLB cell viability assay (AID 1918987); further: nearly all actives have a fitted effect of over 65% in size
Method in brief: as §1

[10] = Quantitative High-Throughput drug screen in 47 multiple myeloma cell lines against the NCATS MIPE library collection: OCIMY5_PLB cell viability assay (AID 1918988); further: nearly all actives have a fitted effect of over 65% in size
Method in brief: as §1

[11] = Quantitative High-Throughput drug screen in 47 multiple myeloma cell lines against the NCATS MIPE library collection: OPM1_PLB cell viability assay (AID 1918989); further: nearly all actives have a fitted effect of over 40% in size
Method in brief: as §1

[12] = Quantitative High-Throughput drug screen in 47 multiple myeloma cell lines against the NCATS MIPE library collection: SKMM1_PLB cell viability assay (AID 1919863); settings: SKMM1 myeloma viability, CellTiter-Glo ATP, 48 h; viability: hits give low values; further: nearly all actives have a fitted effect of over 35% in size
Method in brief: as §1

[13] = Quantitative High-Throughput drug screen in 47 multiple myeloma cell lines against the NCATS MIPE library collection: U266_ATCC cell viability assay (AID 1919864); further: nearly all actives have a fitted effect of over 35% in size;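 on viability (% of DMSO control): 0% = media-only wells without cells and 100% = DMSO-only wells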
Method in brief: as §1

[14] = Quantitative High-Throughput drug screen in 47 multiple myeloma cell lines against the NCATS MIPE library collection: XG1_PLB cell viability assay (AID 1919866); further: nearly all actives have a fitted effect of over 35% in size
Method in brief: as §1

[15] = Quantitative High-Throughput drug screen in 47 multiple myeloma cell lines against the NCATS MIPE library collection: VP6_DJ cell viability assay (AID 1919867); further: nearly all actives have a fitted effect of over 40% in size
Method in brief: as §1

[16] = Quantitative High-Throughput drug screen in 47 multiple myeloma cell lines against the NCATS MIPE library collection: MOLP8_DSMZ cell viability assay (AID 1918977); further: nearly all actives have a fitted effect of over 45% in size
Method in brief: as §1

[17] = Quantitative High-Throughput drug screen in 47 multiple myeloma cell lines against the NCATS MIPE library collection: KMS28PE_JCRB cell viability assay (AID 1918983); further: nearly all actives have a fitted effect of over 35% in size
Method in brief: as §1

[18] = Quantitative High-Throughput drug screen in 47 multiple myeloma cell lines against the NCATS MIPE library collection: XG6_PLB cell viability assay (AID 1919865); further: nearly all actives have a fitted effect of over 40% in size
Method in brief: as §1

[19] = Quantitative High-Throughput drug screen in 47 multiple myeloma cell lines against the NCATS MIPE library collection: PE2_PLB cell viability assay (AID 1919869); further: nearly all actives have a fitted effect of over 35% in size
Method in brief: as §1

[20] = Quantitative High-Throughput drug screen in 47 multiple myeloma cell lines against the NCATS MIPE library collection: UTMC2_PLB cell viability assay (AID 1919868); settings: CellTiter-Glo ATP luminescence, 48 h; viability (% of DMSO control): at 45.8 µM (top of the series); further: nearly all actives have a fitted effect of over 55% in size
Method in brief: as §1
Potency means the concentration at half of the fitted maximal effect.

O=C(Nc1ccncc1)C(=O)c1cn(Cc2ccc(Cl)cc2)c2ccccc12
Potency [1]: 14800 nM (active)
Potency [2]: 1320 nM (active)
Potency [3]: 118 nM (active)
Potency [4]: 264 nM (active)
Potency [5]: 187 nM (active)
Potency [6]: 93.5 nM (active)
Potency [7]: 13.2 nM (active)
Potency [8]: 46.9 nM (active)
Potency [9]: 1 nM (active)
Potency [10]: 37.2 nM (active)
Potency [11]: 52.6 nM (active)
Potency [12]: 418 nM (active)
Potency [13]: inactive
Potency [14]: 6.6 nM (active)
Potency [15]: 23.5 nM (active)

C[C@@H]1CC[C@@]2(OC1)O[C@H]1C[C@H]3[C@@H]4CC=C5C[C@@H](O[C@@H]6O[C@H](CO)[C@@H](O[C@@H]7O[C@@H](C)[C@H](O)[C@@H](O)[C@@H]7O)[C@H](O)[C@@H]6O[C@@H]6O[C@@H](C)[C@H](O)[C@@H](O)[C@@H]6O)CC[C@]5(C)[C@@H]4CC[C@]3(C)[C@@H]1[C@H]2C
Potency [1]: 2350 nM (active)
Potency [16]: 1870 nM (active)
Potency [2]: 4180 nM (active)
Potency [3]: 1660 nM (active)
Potency [5]: 2090 nM (active)
Potency [6]: 2960 nM (active)
Potency [17]: 2960 nM (active)
Potency [7]: 1870 nM (active)
Potency [8]: 1870 nM (active)
Potency [9]: 3320 nM (active)
Potency [10]: 1660 nM (active)
Potency [11]: 2960 nM (active)
Potency [12]: 2350 nM (active)
Potency [18]: 3720 nM (active)
Potency [15]: 2960 nM (active)
Potency [19]: 4690 nM (active)

CC[C@@H]1[C@@H](C)O[C@@](O)([C@@H](C)[C@H](O)[C@H](C)[C@H]2OC(=O)C=CC=C[C@@H](C)[C@@H]([C@@H](C)[C@@H](O)[C@H](C)[C@@]3(O)C[C@H](O[C@H]4C[C@H](O)[C@H](O)[C@H](C)O4)[C@H](CC)[C@@H](C)O3)OC(=O)C=CC=C[C@@H]2C)C[C@H]1O[C@H]1C[C@H](O)[C@H](O)[C@H](C)O1
Potency [1]: 743 nM (active)
Potency [2]: 935 nM (active)
Potency [3]: 833 nM (active)
Potency [4]: 469 nM (active)
Potency [5]: 526 nM (active)
Potency [6]: 590 nM (active)
Potency [17]: 372 nM (active)
Potency [7]: 372 nM (active)
Potency [8]: 935 nM (active)
Potency [9]: 662 nM (active)
Potency [10]: 372 nM (active)
Potency [11]: 1050 nM (active)
Potency [12]: 662 nM (active)
Potency [18]: 469 nM (active)
Potency [14]: 469 nM (active)
Potency [15]: 469 nM (active)
Potency [19]: 833 nM (active)

CCOC(=O)Nc1ccc(NCc2ccc(F)cc2)cc1N
Potency [16]: inactive
Potency [2]: 14800 nM (active)
Potency [3]: inactive
Potency [4]: 18700 nM (active)
Potency [5]: inactive
Potency [6]: inactive
Potency [17]: inactive
Potency [8]: inactive
Potency [9]: 10500 nM (active)
Potency [10]: inactive
Potency [11]: 18700 nM (active)
viability [12]: 119%
Potency [13]: 13200 nM (active)
Potency [14]: 13200 nM (active)
Potency [15]: 20900 nM (active)
Potency [19]: inactive

C=CCON=C(C[C@H]1O[C@@H]2O[C@]3(C)CC[C@@H]4[C@H](C)CC[C@@H]([C@H]1C)[C@@]24OO3)[C@H]1O[C@@H]2O[C@]3(C)CC[C@H]4[C@H](C)CC[C@@H]([C@@H]1C)[C@@]24OO3
Potency [1]: 187 nM (active)
Potency [16]: 235 nM (active)
Potency [2]: 148 nM (active)
Potency [3]: 187 nM (active)
Potency [4]: 526 nM (active)
Potency [5]: 296 nM (active)
Potency [17]: 264 nM (active)
Potency [8]: 264 nM (active)
Potency [9]: 105 nM (active)
Potency [10]: 187 nM (active)
Potency [11]: 526 nM (active)
Potency [12]: 264 nM (active)
Potency [13]: 332 nM (active)
Potency [18]: 264 nM (active)
Potency [14]: 418 nM (active)
Potency [15]: 166 nM (active)
Potency [20]: 372 nM (active)
Potency [19]: 469 nM (active)

COc1cccc2c1[C@]13CCN(CC4CC4)[C@H](C2)[C@]1(OC)CCC(=O)C3
Potency [16]: inactive
Potency [2]: inactive
Potency [3]: inactive
Potency [4]: inactive
Potency [5]: inactive
Potency [6]: inactive
Potency [17]: inactive
Potency [9]: inactive
Potency [10]: inactive
Potency [11]: inactive
Potency [13]: inactive
Potency [18]: inactive
Potency [14]: inactive
Potency [15]: 20900 nM (active)
Potency [19]: inactive

COc1ccc(N(C(=O)Oc2c(C)cccc2C)c2ccnc(Nc3ccc(N4CCN(C)CC4)cc3)n2)c(OC)c1
Potency [1]: 3720 nM (active)
Potency [3]: inactive
Potency [4]: 4690 nM (active)
Potency [5]: 2350 nM (active)
Potency [17]: 18700 nM (active)
Potency [8]: 1050 nM (active)
Potency [10]: 1180 nM (active)
Potency [11]: 20900 nM (active)
Potency [18]: 332 nM (active)
Potency [14]: 296 nM (active)
Potency [15]: 2960 nM (active)
Potency [19]: 2640 nM (active)

CCNC(=O)C[C@@H]1N=C(c2ccc(Cl)cc2)c2cc(OC)ccc2-n2c(C)nnc21
Potency [1]: 209 nM (active)
Potency [3]: 1050 nM (active)
Potency [4]: 1050 nM (active)
Potency [5]: 590 nM (active)
Potency [17]: 264 nM (active)
Potency [9]: 2640 nM (active)
Potency [10]: 209 nM (active)
Potency [12]: 469 nM (active)
Potency [13]: 372 nM (active)
Potency [15]: 296 nM (active)
Potency [19]: 2960 nM (active)

CC(C)[C@]12O[C@@H]1[C@@H]1O[C@]13[C@]1(O[C@H]1C[C@@H]1C4=C(CC[C@@]13C)C(=O)OC4)[C@H]2O
Potency [1]: inactive
Potency [2]: inactive
Potency [3]: inactive
Potency [4]: inactive
Potency [5]: inactive
Potency [6]: inactive
Potency [17]: inactive
Potency [7]: inactive
Potency [8]: inactive
Potency [9]: inactive
Potency [10]: inactive
Potency [11]: inactive
viability [12]: -10.1%
Potency [13]: inactive
Potency [18]: inactive
Potency [14]: inactive
Potency [15]: inactive
Potency [19]: inactive
